Data as given in PubChem BioAssay AID720597 (Broad Institute, 2013).
Potency and affinity values are given separately. Activity calls are given as the source filed them.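 How the source made its calls: active means fitted half-maximal dose no more than twice the top valid tested dose, for compounds that lower signal; inconclusive means fit invalid, or curve flat with activity between -70 and -30; inactive means potency past limit, curve flat within ±30, or signal increasing.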

Target: NAD-dependent protein deacylase sirtuin-5, mitochondrial (Homo sapiens) (UniProt Q9NXA8)
Experiment: blockers of sirtuin-5 peptide desuccinylation – biochemical, fluorescence imaging, cherry-pick, set 6, dose response (AID 720597);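 further: lower AMC signal can also come from blocking the trypsin step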
Details: Purified SirT5, succinyl-peptide-AMC/trypsin fluorescence; series mostly up to 15 µM

Chain of NAD-dependent protein deacylase sirtuin-5, mitochondrial (Homo sapiens) (Q9NXA8 whole entry, looked up): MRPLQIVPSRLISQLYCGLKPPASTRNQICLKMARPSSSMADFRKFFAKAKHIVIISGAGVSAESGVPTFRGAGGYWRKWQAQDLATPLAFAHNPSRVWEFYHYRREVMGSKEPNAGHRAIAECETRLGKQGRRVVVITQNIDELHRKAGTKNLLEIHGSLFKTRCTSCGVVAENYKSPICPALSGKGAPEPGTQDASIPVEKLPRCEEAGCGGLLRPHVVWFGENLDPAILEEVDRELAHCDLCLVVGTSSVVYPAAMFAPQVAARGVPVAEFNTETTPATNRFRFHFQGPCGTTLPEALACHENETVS

outcome, inactive:
Cc1noc(C)c1S(=O)(=O)N(C)C[C@@H]1OCCCC[C@@H](C)Oc2ccc(NC(=O)Nc3cccc4ccccc34)cc2C(=O)N([C@H](C)CO)C[C@@H]1C
O=C(c1cccnc1)N1CCCCN2[C@H](CO)[C@@H](c3ccc(C#Cc4ccccn4)cc3)[C@@H]2C1
COc1cccc(NC(=O)N2CC(=O)N3[C@H](CO)[C@H](c4ccc(C#CCC5CCCC5)cc4)[C@@H]3C2)c1
COCC(=O)Nc1ccc2c(c1)[C@@H]1C[C@@H](CC(=O)NCc3ccccc3OC)O[C@@H](CO)[C@@H]1O2
C[C@@H]1CCCCO[C@@H](CN(C)CC2CCCCC2)[C@@H](C)CN([C@@H](C)CO)C(=O)c2cc(NS(=O)(=O)c3ccc(F)cc3)ccc2O1
C[C@@H]1CN([C@@H](C)CO)C(=O)c2cc(C#CCN(C)C)cnc2O[C@H]1CN(C)Cc1ccncc1
O=C(Nc1ccccc1)N1C[C@@H]2[C@H](c3ccccc31)[C@@H](CO)N2CC1CCCC1
C[C@H](CO)N1C[C@H](C)[C@H](CN(C)Cc2ccc(Cl)c(Cl)c2)Oc2ccc(NC(=O)CCCCCC(=O)Nc3ccccc3N)cc2C1=O
CCCC(=O)Nc1ccc2c(c1)OC[C@@H](C)N(Cc1ccccc1OC)C[C@@H](C)[C@H](OC)CN(C)C2=O
